Experimental findings from ChEMBL document CHEMBL3988442, “University of Dundee, Small-Polar-MMV Screening Library” (2021) are described below.

The structures appear in SMILES notation. For some assays here: Measured potencies and affinities stand elsewhere.

Holding throughout (design): scale not given: direction of the effect not stated beside the values
In assay [1] the target is Protein translocase subunit SecA (Escherichia coli (strain K12)) (UniProt P10408). The assay can be described thus: Assay to Identify E. coli SecA ATPase Inhibitors. As to conditions: 30 µM. In kind it is functional.
Protein translocase subunit SecA (Escherichia coli (strain K12)), sequence (P10408 whole entry): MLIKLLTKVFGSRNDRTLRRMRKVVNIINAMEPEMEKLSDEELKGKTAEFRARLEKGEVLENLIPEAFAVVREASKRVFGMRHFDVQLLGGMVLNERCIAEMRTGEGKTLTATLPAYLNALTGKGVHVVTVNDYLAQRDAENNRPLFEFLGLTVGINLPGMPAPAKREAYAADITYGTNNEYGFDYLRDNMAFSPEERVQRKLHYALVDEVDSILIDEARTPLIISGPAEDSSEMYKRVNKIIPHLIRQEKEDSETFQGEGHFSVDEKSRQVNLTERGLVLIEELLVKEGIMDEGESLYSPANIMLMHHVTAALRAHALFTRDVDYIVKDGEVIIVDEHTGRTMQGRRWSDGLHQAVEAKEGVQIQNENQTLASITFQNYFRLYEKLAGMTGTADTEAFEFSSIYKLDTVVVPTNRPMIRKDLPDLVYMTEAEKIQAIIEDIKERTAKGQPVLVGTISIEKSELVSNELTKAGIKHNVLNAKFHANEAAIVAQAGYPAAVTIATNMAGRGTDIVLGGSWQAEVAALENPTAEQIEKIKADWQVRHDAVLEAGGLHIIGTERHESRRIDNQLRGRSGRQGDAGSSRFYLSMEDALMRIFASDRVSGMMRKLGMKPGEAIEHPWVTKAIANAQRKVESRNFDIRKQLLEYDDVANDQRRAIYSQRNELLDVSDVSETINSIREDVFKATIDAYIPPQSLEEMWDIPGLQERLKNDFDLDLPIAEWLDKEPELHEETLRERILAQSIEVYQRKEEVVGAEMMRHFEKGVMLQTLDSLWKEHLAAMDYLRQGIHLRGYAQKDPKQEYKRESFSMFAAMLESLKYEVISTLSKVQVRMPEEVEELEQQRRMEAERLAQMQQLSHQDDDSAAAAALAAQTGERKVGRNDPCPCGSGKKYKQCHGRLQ
The target of assay [2] is T1, Ubiquitin-activating enzyme e1, putative (Leishmania donovani (strain BPK282A1)) (UniProt E9BSI1).
T1 sequence (whole entry): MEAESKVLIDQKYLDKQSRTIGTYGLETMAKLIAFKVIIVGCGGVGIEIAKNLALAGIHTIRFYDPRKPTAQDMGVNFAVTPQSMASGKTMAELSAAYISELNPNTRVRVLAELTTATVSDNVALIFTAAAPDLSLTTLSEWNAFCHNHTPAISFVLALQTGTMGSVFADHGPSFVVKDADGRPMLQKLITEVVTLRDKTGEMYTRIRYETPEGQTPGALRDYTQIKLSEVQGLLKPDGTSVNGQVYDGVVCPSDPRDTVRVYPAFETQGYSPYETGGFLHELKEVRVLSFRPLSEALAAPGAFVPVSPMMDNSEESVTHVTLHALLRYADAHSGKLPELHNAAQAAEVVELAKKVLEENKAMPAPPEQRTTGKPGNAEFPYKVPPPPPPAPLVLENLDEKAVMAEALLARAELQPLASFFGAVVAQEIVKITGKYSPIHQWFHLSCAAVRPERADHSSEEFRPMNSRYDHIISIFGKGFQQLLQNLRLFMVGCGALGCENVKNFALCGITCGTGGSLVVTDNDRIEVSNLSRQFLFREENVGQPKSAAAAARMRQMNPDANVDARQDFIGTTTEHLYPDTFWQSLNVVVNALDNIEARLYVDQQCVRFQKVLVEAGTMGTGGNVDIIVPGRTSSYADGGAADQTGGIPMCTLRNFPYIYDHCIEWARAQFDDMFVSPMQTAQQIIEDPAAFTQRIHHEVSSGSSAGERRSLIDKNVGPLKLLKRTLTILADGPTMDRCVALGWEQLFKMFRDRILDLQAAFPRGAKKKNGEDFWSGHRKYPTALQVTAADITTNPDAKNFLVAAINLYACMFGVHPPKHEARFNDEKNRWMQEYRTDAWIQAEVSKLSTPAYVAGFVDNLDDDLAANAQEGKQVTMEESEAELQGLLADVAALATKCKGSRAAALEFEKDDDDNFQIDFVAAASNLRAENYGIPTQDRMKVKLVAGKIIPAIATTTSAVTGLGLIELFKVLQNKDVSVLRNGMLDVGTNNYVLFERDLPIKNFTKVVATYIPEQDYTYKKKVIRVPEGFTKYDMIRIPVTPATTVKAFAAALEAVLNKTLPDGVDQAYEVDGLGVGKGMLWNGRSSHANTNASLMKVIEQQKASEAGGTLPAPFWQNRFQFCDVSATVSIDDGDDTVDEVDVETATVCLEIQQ
The assay is described as follows: Leishmania donovani Ubiquitin Activating Enzyme (LdE1). The format is functional. As to conditions: 30 µM.

For assay [3], the target named is T2, Aspartate--tRNA(Asp/Asn) ligase (Mycobacterium tuberculosis (strain ATCC 25618 / H37Rv)) (UniProt P9WFW3). Further: in the data most compounds retested in dose-response had high values.
T2 sequence (whole entry): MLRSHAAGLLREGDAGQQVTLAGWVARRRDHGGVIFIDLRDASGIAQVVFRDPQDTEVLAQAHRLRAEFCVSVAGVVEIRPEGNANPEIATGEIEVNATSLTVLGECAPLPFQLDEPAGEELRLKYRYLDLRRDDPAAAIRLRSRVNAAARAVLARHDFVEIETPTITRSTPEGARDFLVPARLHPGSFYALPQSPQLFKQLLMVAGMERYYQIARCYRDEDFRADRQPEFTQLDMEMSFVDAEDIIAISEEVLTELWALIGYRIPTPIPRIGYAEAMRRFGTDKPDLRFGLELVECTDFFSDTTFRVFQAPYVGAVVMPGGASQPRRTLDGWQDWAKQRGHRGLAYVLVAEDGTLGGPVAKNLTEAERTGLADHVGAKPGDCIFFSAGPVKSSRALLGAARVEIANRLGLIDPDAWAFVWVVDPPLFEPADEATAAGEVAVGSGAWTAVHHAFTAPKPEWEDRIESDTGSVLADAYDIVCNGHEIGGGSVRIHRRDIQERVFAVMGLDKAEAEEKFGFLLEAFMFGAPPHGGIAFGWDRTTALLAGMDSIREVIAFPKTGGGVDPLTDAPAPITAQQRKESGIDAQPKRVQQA
The assay is described as follows: Assay for Asp RNA synthetase-1 from Mycobacterium tuberculosis. The format is functional. As to conditions: 30 µM.

For assay [4], the target named is AMP-activated protein kinase, AMPK (Homo sapiens) (UniProt P54646+O43741+P54619+Q9UGJ0+Q9Y478+Q13131+Q9UGI9). The assay is described as follows: AMP-dependent Kinase enzyme assay. An in vitro enzyme assay that detects ADP turnover that is directly proportional to AMPK activity. This uses naive AMPK that is activated during the assay with MK-8722. In kind it is functional. To be noted: 30 µM.

Assay [5] concerns the target Sialic acid-binding Ig-like lectin 9 (Homo sapiens) (UniProt Q9Y336). The assay can be described thus: Hs-Siglec9 ALPHAscreen SOP 20170721. As to conditions: 10 µM. On the technique in general: Alpha assays give light when donor and acceptor beads are brought close together.
A further assay has as its system Trypanosoma cruzi. The assay is described as follows: Trypanosoma cruzi phosphomannomutase and mannose-1-phosphate guanylyltransferase assay. In kind it is functional. As to conditions: 10 µM.
The target of assay [6] is T3, Arginase-2, mitochondrial (Homo sapiens) (UniProt P78540).
T3 sequence (whole entry): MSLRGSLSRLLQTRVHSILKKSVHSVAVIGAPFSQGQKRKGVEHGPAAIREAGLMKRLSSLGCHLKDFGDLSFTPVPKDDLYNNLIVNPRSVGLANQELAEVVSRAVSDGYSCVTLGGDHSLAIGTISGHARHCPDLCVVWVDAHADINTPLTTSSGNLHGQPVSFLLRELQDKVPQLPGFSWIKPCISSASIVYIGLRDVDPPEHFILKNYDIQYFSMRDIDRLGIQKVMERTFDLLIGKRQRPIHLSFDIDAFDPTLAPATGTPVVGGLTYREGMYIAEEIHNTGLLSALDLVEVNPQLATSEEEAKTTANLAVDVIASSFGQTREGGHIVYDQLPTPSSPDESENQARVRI
The assay can be described thus: in vitro enzyme assay to detect the production of urea directly proportional to the activity of Arginase II. Further: in the data most compounds retested in dose-response had high values. In kind it is functional. To be noted: 33.3 µM.

Assay [7] concerns the target T4, Proteasome subunit beta (Trypanosoma cruzi) (UniProt O96673).
T4 sequence (whole entry): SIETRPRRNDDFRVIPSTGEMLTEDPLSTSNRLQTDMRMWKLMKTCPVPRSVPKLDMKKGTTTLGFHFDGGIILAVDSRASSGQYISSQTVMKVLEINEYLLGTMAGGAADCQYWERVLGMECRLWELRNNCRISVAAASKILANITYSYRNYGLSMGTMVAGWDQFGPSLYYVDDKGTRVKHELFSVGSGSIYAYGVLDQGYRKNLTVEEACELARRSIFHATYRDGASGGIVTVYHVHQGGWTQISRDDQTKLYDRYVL
The assay is described as follows: Trypanosoma cruzi proteasome chymotrypsin-like activity (TcProtChymo) assay. Further: in the data most compounds retested in dose-response had high values. In kind it is functional. As to conditions: 9.37 µM.

The next assay is filed under the species Homo sapiens. The assay is described as follows: To identify inhibition of the IFN signalling (Jak-Stat) pathway via expression of an eGFP reporter gene under the control of an IFN-stimulated response element (ISRE) containing MxA promoter. The format is functional. To be noted: 30 µM. A general note: A reporter such as luciferase makes a cellular process visible.

For assay [8], the target named is Shiga toxin 2 (Escherichia coli O157:H7) (UniProt P09385+P09386). The assay can be described thus: E. coli 0.157:H7 Shiga Toxin SOP - stx2 screening assay. In kind it is functional. To be noted: 30 µM.
Assay [9] has as its target T5, Tyrosyl-tRNA synthetase, putative (Trypanosoma cruzi (strain CL Brener)) (UniProt Q4DSP6).
T5 sequence (whole entry): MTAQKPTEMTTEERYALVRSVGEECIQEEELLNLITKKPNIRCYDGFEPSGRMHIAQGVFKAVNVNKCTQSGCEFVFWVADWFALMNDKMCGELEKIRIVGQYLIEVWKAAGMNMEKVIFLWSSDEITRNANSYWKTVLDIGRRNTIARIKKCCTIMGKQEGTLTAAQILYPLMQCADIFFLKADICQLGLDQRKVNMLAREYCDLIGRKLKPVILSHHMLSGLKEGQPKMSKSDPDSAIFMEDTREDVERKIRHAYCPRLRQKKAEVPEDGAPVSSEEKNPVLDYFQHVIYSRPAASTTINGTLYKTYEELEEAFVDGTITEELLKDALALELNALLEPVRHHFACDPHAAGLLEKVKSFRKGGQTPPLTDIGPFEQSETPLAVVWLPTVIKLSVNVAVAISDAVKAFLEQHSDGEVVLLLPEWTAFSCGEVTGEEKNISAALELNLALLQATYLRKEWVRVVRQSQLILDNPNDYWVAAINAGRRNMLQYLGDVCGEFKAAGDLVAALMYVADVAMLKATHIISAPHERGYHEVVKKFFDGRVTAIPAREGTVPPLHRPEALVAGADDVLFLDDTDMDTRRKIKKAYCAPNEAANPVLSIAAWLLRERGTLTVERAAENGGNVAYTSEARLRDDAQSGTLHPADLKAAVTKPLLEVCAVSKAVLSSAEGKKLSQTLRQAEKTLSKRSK
The assay is described as follows: Trypanosoma cruzi tyrosyl tRNA synthetase (TcYRS) _High Tyrosine SOP. Further: in the data most compounds retested in dose-response had high values. In kind it is functional. To be noted: 30 µM.

Assay [10] deals with T5, Tyrosyl-tRNA synthetase, putative (Trypanosoma cruzi (strain CL Brener)). The assay can be described thus: Trypanosoma cruzi tyrosyl tRNA synthetase (TcYRS) SOP. To be noted: 30 µM. In kind it is functional.
The target of assay [11] is Chromo domain-containing protein 1 (Saccharomyces cerevisiae (strain ATCC 204508 / S288c) (Baker's yeast)) (UniProt P32657). The assay is described as follows: ScCHD-1 Enzyme Inhibition Assay. Further: in the data most compounds retested in dose-response had high values. The format is functional. As to conditions: 30 µM.
Chromo domain-containing protein 1 (Saccharomyces cerevisiae (strain ATCC 204508 / S288c) (Baker's yeast)), sequence (P32657 whole entry, the tested form may be a part): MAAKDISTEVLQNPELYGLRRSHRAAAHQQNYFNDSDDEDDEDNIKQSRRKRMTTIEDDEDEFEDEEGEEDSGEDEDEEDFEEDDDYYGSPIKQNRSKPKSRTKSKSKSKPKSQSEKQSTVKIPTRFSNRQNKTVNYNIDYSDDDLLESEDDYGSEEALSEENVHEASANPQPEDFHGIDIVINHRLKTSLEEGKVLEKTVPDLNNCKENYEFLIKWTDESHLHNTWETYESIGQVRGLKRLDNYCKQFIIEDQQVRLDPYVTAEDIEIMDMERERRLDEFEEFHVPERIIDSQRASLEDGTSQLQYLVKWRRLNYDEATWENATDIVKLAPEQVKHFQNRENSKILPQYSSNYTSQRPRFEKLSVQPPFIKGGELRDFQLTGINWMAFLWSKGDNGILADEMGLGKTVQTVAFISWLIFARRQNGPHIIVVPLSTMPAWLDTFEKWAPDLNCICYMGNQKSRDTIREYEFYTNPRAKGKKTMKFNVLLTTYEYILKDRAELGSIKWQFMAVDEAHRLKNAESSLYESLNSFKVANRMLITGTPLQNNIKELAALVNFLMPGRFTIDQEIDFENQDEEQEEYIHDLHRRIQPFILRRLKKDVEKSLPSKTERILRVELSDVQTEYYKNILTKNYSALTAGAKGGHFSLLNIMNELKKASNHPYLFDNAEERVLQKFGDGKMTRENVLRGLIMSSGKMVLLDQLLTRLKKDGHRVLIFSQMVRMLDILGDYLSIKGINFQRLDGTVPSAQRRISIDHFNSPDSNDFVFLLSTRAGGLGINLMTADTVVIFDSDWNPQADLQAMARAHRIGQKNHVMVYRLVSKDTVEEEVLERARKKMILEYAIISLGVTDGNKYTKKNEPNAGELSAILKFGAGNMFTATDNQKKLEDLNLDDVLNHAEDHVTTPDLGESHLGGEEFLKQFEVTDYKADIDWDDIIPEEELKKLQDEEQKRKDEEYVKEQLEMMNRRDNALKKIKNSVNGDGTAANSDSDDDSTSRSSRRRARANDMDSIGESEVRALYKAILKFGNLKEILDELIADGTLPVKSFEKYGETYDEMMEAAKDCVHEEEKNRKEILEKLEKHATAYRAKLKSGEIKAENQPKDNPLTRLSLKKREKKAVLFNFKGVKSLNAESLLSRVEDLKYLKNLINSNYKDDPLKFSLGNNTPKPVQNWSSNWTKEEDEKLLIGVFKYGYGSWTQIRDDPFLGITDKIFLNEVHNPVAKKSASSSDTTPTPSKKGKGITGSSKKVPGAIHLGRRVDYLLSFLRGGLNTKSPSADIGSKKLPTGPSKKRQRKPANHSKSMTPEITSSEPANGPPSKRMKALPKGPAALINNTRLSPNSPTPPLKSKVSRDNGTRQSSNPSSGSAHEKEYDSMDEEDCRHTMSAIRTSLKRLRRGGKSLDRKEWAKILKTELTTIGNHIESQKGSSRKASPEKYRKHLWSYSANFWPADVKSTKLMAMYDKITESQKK

Sialic acid-binding Ig-like lectin 9 (Homo sapiens), sequence (Q9Y336 whole entry): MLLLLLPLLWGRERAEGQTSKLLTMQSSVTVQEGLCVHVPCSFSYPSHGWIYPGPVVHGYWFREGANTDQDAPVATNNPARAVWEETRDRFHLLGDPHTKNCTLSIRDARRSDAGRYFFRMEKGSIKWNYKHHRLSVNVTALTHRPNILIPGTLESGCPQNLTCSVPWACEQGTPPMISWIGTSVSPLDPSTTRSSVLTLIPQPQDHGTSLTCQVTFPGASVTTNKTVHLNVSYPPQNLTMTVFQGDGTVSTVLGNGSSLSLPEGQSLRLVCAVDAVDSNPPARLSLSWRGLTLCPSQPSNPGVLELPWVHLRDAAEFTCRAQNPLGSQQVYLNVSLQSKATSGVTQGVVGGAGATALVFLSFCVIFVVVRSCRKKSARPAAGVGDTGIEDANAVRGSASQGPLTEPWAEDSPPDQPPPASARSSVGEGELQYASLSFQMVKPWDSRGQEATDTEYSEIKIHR

In the case of `c1ccc(CN2CC[C@H]3CO[C@H](CNc4ncccn4)[C@H]3C2)nc1`, the Percent Effect in assay [1] is -2.49%; in assay [2], 8%; in assay [3], -3.84%; in [4], 2.38%; in assay [5], 4.32%; in the assay on Trypanosoma cruzi, -0.772%. Also, the Percent Effect is -54.3% in [6]; 9.74% in [7]; -5.93% in the assay listed under Homo sapiens; 3.55% in assay [8]; 2.08% in [9]; 12.5% in assay [10]. For the same compound, the Percent Effect in [11] is -8.55%.

On to `Cc1cc(CN2CC[C@H]3C[C@H](C)O[C@@H]3C2)no1`, for which the Percent Effect in assay [1] was -1.91%; in assay [2], 18.9%; in assay [3], -4.38%; in [4] it was -0.664%; in assay [5] it was -1.18%; in the assay on Trypanosoma cruzi, 3.23%. The Percent Effect in assay [6] was 5.41%; in [7] it was 9.96%; in the assay filed under Homo sapiens, 17.4%; in assay [8], -1.03%; in assay [9] it was 7.57%; in assay [10] it was 17.9%. The Percent Effect in assay [11] came out at 1.93%.

As for `COCCN1C[C@@H]2[C@@H](OC)CCN(Cc3cccc(C)n3)[C@@H]2C1`, the Percent Effect in assay [1] was -1.97%; in assay [2], 11%; in assay [3], -0.137%; in [4] it was -7.2%; in [5], 9.07%; with Trypanosoma cruzi, 6.75%. Besides, the Percent Effect in assay [6] was -2%; in assay [7], 12.1%; in the assay listed under Homo sapiens, -7.05%; in assay [8], -22.1%; in [9], 7.29%; in assay [10] it was 13.6%. The Percent Effect in assay [11] is -5.26%.

Consider `c1cncc(OC[C@]23COC[C@H]2CN(Cc2cccs2)C3)c1`, for which the Percent Effect in assay [1] was -3.94%; in [2], 5.41%; in [3], 4.12%; in assay [4], 0.208%; in assay [5], -2.85%; in the assay with Trypanosoma cruzi it was -2.34%. The Percent Effect was -0.417% in assay [6]; 6.85% in assay [7]; 11.9% in the assay filed under Homo sapiens; -3% in assay [8]; 6.93% in assay [9]; 15.8% in [10]. For the same compound, the Percent Effect in [11] was 4.29%.

For `O=C1N(c2cncnc2)CCC12CCCN(Cc1ccccn1)C2` (stereo not given), the Percent Effect in assay [1] is -4%; in [2] it was 5.2%; in assay [3], 3.89%; in assay [4], 3.31%; in assay [5], 8.64%; with Trypanosoma cruzi, -1.28%. Besides, the Percent Effect was 2.76% in assay [6]; 2.5% in assay [7]; -1.38% in the assay filed under Homo sapiens; -38.2% in assay [8]; 4.3% in [9]; 8.64% in assay [10]. Besides, in [11], the Percent Effect was 0.251%.
